Bioassay records deposited in PubChem by National Center for Advancing Translational Sciences (NCATS).
The list is not random: actives were taken first. Their share in the collection is about 2.8%.
TGFb inhibitor: qHTS for Inhibitors of TGF-b; HepG2 CAGA-GFP TGF-b/SMAD3 reporter, GFP fluorescence, 18 h; TGF-beta stimulated, 500 pg/mL final; Potency, µM (titrated, usually from 46.1 µM), actives largely listed as inhibitors; 1.2% of 410,000 active; further: nearly all actives have a fitted effect of over 65% in size
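Using HEPG2 CAGA-GFP reporter cells at 1000 cells/well, we pinned test compounds, stimulated with recombinant TGF-beta (500 pg/mL final) and measured total well GFP after 18 h.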
HepG2 viability: qHTS for Inhibitors of TGF-b: Cytotox Counterscreen; Potency, µM (series often up to 46.1 µM), most hits filed as cytotoxic; 0.76% of 410,000 active; HepG2 CAGA-GFP viability, ATP luminescence, 18 h; AID 588856, 2011
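HepG2 CAGA-GFP cells (1000/well, DMEM with 1% FBS) received compound, then TGF-beta at 500 pg/mL final, and were incubated 18 hours at 37 degrees C. Viability was read by CellTiter-Glo luminescence. Media-only wells were set as complete cell-killing and DMSO as no toxicity.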
HttQ103 aggreg: qHTS Multiplex Assay to Identify Dual Action Probes in a Cell Model of Huntington: Aggregate Formation (GFP) | PC12 HttQ103-GFP aggregates, Acumen cytometry, 40 h | Potency, µM (doses to about 46.1 µM), actives largely listed as inhibitors | 1.1% of 220,000 active | AID 1688, 2009; further: nearly all actives have a fitted effect of over 60% in size
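Quantitative HTS on tebufenozide-induced (100 nM) PC12 cells stably expressing polyQ103 Huntingtin exon 1–GFP. Reduction of bright GFP aggregates, detected by laser scanning cytometry after lysis, identified actives across the titration.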
HTT ATP protect: qHTS Multiplex Assay to Identify Dual Action Probes in a Cell Model of Huntington: Cytoprotection (ATP); 0.14% of 230,000 active; Potency, µM (top dose mostly 56.4 µM), most hits filed as activators; PC12 HTT-Q103 induced, cytoprotection, ATP luminescence, 40 h; further: nearly all actives have a fitted effect of over 45% in size
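Huntington model: PC12 line, ecdysone-inducible HTTQ103 exon1–GFP, tebufenozide 100 nM. Test articles in a dose series. Endpoint luminescence from cellular ATP.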
ATXN viability: Viability Counterscreen for Primary qHTS for Inhibitors of ATXN expression; S2 cells (HEK-293 line with an ATXN2-luciferase reporter) viability, CellTiter-Fluor protease fluorescence, 24 h; Potency, µM (doses to about 56.7 µM), actives largely listed as cytotoxic; 0.49% of 400,000 active; AID 651635, 2014; further: nearly all actives have a fitted effect of over 40% in size
ATXN2 expr inh: Primary qHTS for Inhibitors of ATXN expression; 0.72% of 360,000 active; AID 1745845, 2022; Potency, µM (top dose mostly 57 µM), hits mostly inhibitors; HEK-293 ATXN2-luciferase reporter, luminescence, 24 h; further: nearly all actives have a fitted effect of over 55% in size
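ATXN2-luciferase reporter cells (luciferase flanked by upstream and downstream ATXN2 gene portions) were treated 24 h at 37 °C with compounds at up to 57 uM. SteadyGlo luminescence gave expression; GF-AFC fluorescence gave viability.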
Numbers stand for hits; - = inactive; ? = inconclusive; . = not tested or not shown; [ ] = another dose, or the depositor's remark. The call rests on the fitted dose curve; in most records, active means well fitted curve in the direction sought with a large enough effect; inconclusive means small, poorly fitted or top-dose-only effect, or another doubt; inactive means no such curve, though single readings can be large; an effect the other way counts as inactive or inconclusive.

SMILES	TGFb inhibitor	HepG2 viability	HttQ103 aggreg	HTT ATP protect	ATXN viability	ATXN2 expr inh
O=C1CCCC/C1=C/Nc1cccc(C(F)(F)F)c1	-	-	-[9.22 µM]	-[1.9 µM]	-	-
Cc1cc(NCCCCCCCNc2cc(C)nc3cc([N+](=O)[O-])ccc23)c2ccc([N+](=O)[O-])cc2n1	8.9µM	-	.	.	21µM	?
CCOc1ccc(-c2cn3c(n2)sc2cc(C(=O)NCCCN4CCCCC4)ccc23)cc1	-	2.5µM	.	.	?	?
Cc1cccc(C(=O)Nc2ccc(C(=O)/C=C/c3cccnc3)cc2)c1	1.4µM	-	-	-[10 µM]	?	?
O=C(NCc1ccccc1)c1nc(-c2ccc(Cl)cc2)n2c1CCCCC2	11.2µM	-	.	.	?	-
CC(C)C[C@H](NC(=O)c1nc[nH]c1C(=O)NCC(=O)OC(C)(C)C)C(=O)OCc1ccccc1	11.2µM	-	-[9.22 µM]	-[10 µM]	-	-
O=C(Nc1ccccc1Sc1ccccc1)c1cnn2c1NC(=C1CC1)C=C2C(F)F	-	-	.	.	.	.
Cc1ccc(Nc2nc(NCCO)c3ccccc3n2)cc1C	14µM	-	.	.	-	-
Cc1ccc2[nH]c3c(N4CCc5ccccc5C4)ncnc3c2c1	?	-	3.5µM	-	?	-
NC(=S)NN=C1CSSC1	10µM	11µM	.	.	-	.
CC1(C)CCC(=NNC(N)=S)CC1	?	-	.	.	?	-
Cc1cc(/C=C\c2ccc3cc(N(C)C)ccc3[n+]2C)c(C)n1-c1ccccc1	?	-	3.2µM	-	4µM	1µM
Cc1onc(-c2c(Cl)cccc2Cl)c1C(=O)N/N=C(\N)COc1ccc(Cl)cc1	6.3µM	-	?	-[10 µM]	?	?
Cn1nnnc1Sc1ncnc2scc(-c3cc4ccccc4o3)c12	2.5µM	4.5µM	.	.	13µM	5.6µM
Oc1ccccc1C1OCC2(CO1)COC(c1ccccc1O)OC2 (stereo not drawn)	-	-	-	.	-	-
CCc1ccc(OCC(=O)NC(NC(=S)Nc2ccccc2)C(Cl)(Cl)Cl)cc1 (stereo not drawn)	?	11µM	-	-[10 µM]	-	?
CC[C@]12c3[nH]c4cc(-c5ccco5)ccc4c3CCN1C(=O)[C@@H](CC(=O)NCc1ccco1)C[C@@H]2C(=O)N1CCN(C(=O)C2CC2)CC1	-	-	.	.	-	-
CN(CC(=O)Nc1ccc(C#N)cc1)Cc1ccc(Cl)cc1	-	-	-	-[10 µM]	-	-
Cc1cccc(NC(=O)CSc2cccc3cccnc23)c1C	?	-	.	.	-	-
Cn1nnnc1Sc1ncnc2scc(-c3ccsc3)c12	13µM	-	.	.	?	14µM
CC1CC(C)CN(CCCNC(=O)c2ccc3c(c2)N(Cc2ccccc2)C(=O)c2ccccc2S3=O)C1 (stereo not drawn)	?	-	.	.	28µM	.
OCCN1CCN(CC(O)COc2ccc(C34CC5CC(CC(C5)C3)C4)cc2)CC1 (stereo not drawn)	?	16µM	?	-	-	-
O=C(Nc1ccc(-c2nc3cccnc3s2)cc1)c1ccco1	-	-	?	-[10 µM]	-	-
CCC1(C2CCN(C(=O)c3coc4c3C(=O)CCC4)CC2)NC(=O)N(CCc2scnc2C)C1=O (stereo not drawn)	.	.	.	.	-	.
COc1cc(CCc2ccccc2)c(C(=O)O)c(O)c1CC=C(C)C	?	-	.	.	-	-
SMILES	TGFb inhibitor	HepG2 viability	HttQ103 aggreg	HTT ATP protect	ATXN viability	ATXN2 expr inh
COc1cccc(C2Nc3ccccc3C(=O)N2Cc2ccccc2)c1 (stereo not drawn)	-	-	.	.	-	.
COc1ccc(-c2cc(=O)c3c(O)cc(O[C@@H]4O[C@H](CO[C@@H]5O[C@@H](C)[C@H](O)[C@@H](O)[C@@H]5O)[C@@H](O)[C@H](O)[C@@H]4O)cc3o2)cc1O	.	.	.	.	.	-
O=C(C[n+]1cc(Br)cc2ccccc21)c1ccc(O)c(O)c1	-	-	.	.	.	.
COc1ccc([C@H]2C[C@H](O)[C@@H](n3cc(-c4ccc(F)cc4)nn3)CN2Cc2cccs2)cc1	?	-	.	.	28µM	16µM
CN1C(=CC=C2C=C(I)C(=O)C(I)=C2)C(C)(C)c2ccccc21	-	-	-[9.22 µM]	-[10 µM]	?	-
COc1ccc(CCC(=O)c2c(O)cc(O[C@@H]3O[C@H](CO)[C@@H](O)[C@H](O)[C@@H]3O[C@@H]3O[C@@H](C)[C@H](O)[C@@H](O)[C@@H]3O)cc2O)cc1O	.	.	.	.	.	-
CN(C)c1ccc(/C=C/c2ccc3ccccc3[n+]2[O-])cc1	-	-	.	.	.	.
N#CCCCS(=O)(=O)c1nnnn1-c1ccc(Br)cc1	.	.	.	-	.	.
Cc1[nH]n2c(=O)cc(C(C)(C)C)nc2c1-c1ccccc1	-	-	-	-	-	18µM
COc1ccc(NC(=O)/C(Cl)=C(/Cl)S(=O)(=O)Cc2ccccc2)cn1	?	6.3µM	?	-[10 µM]	14µM	13µM
COc1ccc(C=C2CS(=O)(=O)CC(=Cc3ccc(OC)cc3)C2=O)cc1	5µM	-	.	.	?	.
COc1ccc(C2C3C=CCC(c4cccc(/C=C/c5ccccc5)c4)C3C(=O)N2Cc2ccccc2)cc1Cl (stereo not drawn)	-	-	.	.	.	.
CCN(CC)C(=O)Cn1ncc2c([nH]c3ccccc32)c1=O	-	-	.	.	-	-
O=[N+]([O-])c1ccc(S(=O)(=O)Nc2ccc(-c3csc(-c4ccccc4)n3)cc2)cc1	.	.	?	-	.	.
Cc1ccccc1CNc1ncnc2c1ncn2[C@@H]1O[C@@H](CO)[C@H](O)[C@@H]1O	.	.	.	-[1.9 µM]	.	.
CC(=O)NC(NC(=S)Nc1ccc(C)cc1C)C(Cl)(Cl)Cl (stereo not drawn)	-	-	-[9.22 µM]	-[10 µM]	-	.
CCCN1CCN(C(=O)c2cnn(-c3ncc4c(n3)-c3ccccc3CCC4)c2COC)CC1	.	.	.	.	-	.
Nc1ncc([N+](=O)[O-])c(N2CCCCCC2)n1	-	7.1µM	.	.	-	-
Cc1ccc(NC(=S)NC(NC(=O)c2ccccc2C)C(Cl)(Cl)Cl)c(C)c1 (stereo not drawn)	22µM	-	?	-	-	-
COC(=O)c1c(OCc2cccnc2)cc(=O)n2c1CCN(C(=O)c1cccc(N(C)C)c1)CC2	.	.	.	.	-	.
O=C(NCc1cccc(Cl)c1)c1cccc2c(-c3cccnc3)coc12	?	-	.	.	20µM	28µM
c1cnc(N2CCN(Cc3c[nH]c4ccccc34)CC2)nc1	?	-	11µM	-	-	-
C[C@@]12CCC[C@H]1[C@@H]1CC[C@H]3C[C@@H](O)CC[C@]3(C)[C@H]1CC2	.	.	.	.	25µM	-
CCOc1ccc(NC(=O)c2nc(S(=O)(=O)Cc3ccccc3)ncc2Cl)cc1	11µM	11µM	.	.	.	.
CCN1CCN(c2cc(C)c3cc(NC(=O)c4cc(Br)ccc4Cl)ccc3n2)CC1	?	10µM	.	.	.	?
